From the supplement of paper PMC10849652
The full data set covers some 7,900 targets. This sample favours those with a hit. About 0.6% of all pairs of compound and target were hits. A number with no mark means an inactive call.

compound: CC1=C(C=C(C=C1)NC(=O)C2=CC(=CC=C2)C(C)(C)C#N)NC3=CC4=C(C=C3)N=CN(C4=O)C; assay: log2 fold change, soluble protein after heating vs DMSO (PISA); higher = thermal stabilisation; K562 cells, 10 uM, 30 min; active = over 0.2 and 3.5 SD of the protein, either way, in both replicates (recomputed)
Method in brief: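 Aliquots of K562 cells (2×10^6 cells/mL) treated with 10 μM compound for 30 min were heated for 3 min over 48°C-58°C. After pooling and extraction in PBS with 0.5% NP-40 at 4°C, soluble protein from a 21,000xg, 90 min spin was quantified by TMTpro 16plex LC-MS/MS with channel sums equalised. Thermal stability is expressed against control samples, from duplicates, as a log2 fold change.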

UniProt Q9Y2Y1, sequence (Q9Y2Y1 whole entry, looked up): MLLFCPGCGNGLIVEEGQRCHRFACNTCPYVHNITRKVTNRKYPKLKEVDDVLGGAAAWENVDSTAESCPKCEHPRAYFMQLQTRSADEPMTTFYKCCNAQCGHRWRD
UniProt Q96A00, sequence (Q96A00 whole entry, looked up): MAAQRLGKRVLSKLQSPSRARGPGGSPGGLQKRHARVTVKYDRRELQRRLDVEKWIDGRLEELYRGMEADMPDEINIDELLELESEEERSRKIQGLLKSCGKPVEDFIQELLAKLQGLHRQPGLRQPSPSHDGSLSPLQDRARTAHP
UniProt Q13200, sequence (Q13200 whole entry, looked up): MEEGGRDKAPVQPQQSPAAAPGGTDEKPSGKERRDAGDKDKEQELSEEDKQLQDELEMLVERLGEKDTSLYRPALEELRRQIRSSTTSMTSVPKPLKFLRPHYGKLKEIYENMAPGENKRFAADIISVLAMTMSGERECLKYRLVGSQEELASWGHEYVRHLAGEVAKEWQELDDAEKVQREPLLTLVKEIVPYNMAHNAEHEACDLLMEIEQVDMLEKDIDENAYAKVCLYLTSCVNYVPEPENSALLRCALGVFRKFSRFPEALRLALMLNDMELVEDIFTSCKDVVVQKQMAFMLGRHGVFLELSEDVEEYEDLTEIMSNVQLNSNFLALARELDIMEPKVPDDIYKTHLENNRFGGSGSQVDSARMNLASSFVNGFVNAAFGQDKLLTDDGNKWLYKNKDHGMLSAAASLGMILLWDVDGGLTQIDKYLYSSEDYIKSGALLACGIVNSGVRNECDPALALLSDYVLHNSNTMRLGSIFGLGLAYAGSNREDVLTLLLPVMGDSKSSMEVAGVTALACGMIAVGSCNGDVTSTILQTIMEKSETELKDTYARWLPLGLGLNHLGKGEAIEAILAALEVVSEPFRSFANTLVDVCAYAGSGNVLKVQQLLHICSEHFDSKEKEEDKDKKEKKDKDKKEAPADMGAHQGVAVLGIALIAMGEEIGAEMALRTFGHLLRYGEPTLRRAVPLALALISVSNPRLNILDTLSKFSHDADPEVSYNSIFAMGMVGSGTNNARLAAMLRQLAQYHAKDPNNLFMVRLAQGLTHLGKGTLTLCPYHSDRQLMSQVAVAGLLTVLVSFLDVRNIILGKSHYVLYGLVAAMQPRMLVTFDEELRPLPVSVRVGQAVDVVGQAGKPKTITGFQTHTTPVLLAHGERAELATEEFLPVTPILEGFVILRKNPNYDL
UniProt Q10713, sequence (Q10713 whole entry, looked up): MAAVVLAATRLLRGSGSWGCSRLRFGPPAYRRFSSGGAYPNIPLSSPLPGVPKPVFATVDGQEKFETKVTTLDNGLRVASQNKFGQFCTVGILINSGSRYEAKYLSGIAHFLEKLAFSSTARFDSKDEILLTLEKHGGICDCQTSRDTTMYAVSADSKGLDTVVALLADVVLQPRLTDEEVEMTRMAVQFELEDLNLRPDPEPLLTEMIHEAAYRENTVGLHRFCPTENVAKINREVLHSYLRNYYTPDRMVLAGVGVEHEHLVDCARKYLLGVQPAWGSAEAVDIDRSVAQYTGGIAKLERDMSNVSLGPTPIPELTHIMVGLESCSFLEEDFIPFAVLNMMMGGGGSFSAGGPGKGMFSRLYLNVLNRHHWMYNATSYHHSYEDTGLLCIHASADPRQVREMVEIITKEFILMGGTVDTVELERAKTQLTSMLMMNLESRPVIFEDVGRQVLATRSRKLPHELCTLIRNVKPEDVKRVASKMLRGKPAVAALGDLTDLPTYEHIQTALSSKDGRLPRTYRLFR
UniProt Q00577, sequence (Q00577 whole entry, looked up): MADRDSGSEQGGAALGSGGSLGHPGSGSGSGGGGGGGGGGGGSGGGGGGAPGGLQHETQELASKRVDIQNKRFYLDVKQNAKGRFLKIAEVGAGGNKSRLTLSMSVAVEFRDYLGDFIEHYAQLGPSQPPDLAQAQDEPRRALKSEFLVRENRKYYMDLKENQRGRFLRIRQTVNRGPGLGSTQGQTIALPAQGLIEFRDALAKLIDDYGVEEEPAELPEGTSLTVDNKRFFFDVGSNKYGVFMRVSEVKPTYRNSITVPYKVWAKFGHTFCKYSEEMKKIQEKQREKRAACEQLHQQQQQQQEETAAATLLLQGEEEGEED
UniProt Q01970, sequence (Q01970 whole entry, looked up): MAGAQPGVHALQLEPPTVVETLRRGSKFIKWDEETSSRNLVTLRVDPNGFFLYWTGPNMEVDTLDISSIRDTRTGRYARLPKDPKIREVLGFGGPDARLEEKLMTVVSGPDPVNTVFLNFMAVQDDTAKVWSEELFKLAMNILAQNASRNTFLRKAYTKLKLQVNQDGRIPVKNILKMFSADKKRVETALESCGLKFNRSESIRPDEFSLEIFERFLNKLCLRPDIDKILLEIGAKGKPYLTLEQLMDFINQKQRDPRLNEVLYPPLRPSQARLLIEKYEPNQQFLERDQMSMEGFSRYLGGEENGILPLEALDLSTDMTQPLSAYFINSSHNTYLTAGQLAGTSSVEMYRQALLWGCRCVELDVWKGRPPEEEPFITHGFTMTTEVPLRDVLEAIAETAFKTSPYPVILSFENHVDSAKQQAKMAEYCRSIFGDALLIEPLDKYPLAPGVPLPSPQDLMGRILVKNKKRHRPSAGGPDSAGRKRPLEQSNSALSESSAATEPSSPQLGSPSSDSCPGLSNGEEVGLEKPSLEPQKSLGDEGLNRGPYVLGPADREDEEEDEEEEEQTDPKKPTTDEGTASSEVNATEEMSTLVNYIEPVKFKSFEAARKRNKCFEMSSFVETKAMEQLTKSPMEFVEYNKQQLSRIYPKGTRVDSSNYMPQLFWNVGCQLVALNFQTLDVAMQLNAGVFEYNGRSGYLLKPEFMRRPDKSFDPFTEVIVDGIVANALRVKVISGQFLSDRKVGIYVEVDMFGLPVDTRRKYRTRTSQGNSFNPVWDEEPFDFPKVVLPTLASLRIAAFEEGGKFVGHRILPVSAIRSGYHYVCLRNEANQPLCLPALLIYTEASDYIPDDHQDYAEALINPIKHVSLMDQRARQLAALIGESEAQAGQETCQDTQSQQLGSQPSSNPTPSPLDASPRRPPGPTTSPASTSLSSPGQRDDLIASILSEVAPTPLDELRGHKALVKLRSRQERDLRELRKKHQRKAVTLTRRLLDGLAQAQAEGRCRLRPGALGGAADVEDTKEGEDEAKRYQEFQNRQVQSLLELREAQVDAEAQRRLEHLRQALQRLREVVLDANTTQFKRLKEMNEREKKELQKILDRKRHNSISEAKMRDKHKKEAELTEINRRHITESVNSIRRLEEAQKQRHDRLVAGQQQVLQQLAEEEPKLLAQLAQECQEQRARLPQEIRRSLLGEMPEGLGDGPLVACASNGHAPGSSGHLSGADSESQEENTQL
UniProt Q99541, sequence (Q99541 whole entry, looked up): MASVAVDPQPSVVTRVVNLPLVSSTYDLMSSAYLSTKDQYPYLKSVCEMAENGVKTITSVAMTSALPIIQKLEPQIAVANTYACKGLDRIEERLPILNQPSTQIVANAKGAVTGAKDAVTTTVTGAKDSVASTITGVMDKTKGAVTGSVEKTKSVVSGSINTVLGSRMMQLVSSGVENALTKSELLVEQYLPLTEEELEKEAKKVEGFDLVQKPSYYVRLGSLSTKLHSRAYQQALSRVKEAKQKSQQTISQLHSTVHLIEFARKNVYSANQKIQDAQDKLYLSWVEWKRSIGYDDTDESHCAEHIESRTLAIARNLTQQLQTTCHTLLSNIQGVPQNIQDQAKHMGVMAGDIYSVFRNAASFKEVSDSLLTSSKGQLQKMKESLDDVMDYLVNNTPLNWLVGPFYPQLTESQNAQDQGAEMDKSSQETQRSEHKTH
UniProt Q9Y5Y5, sequence (Q9Y5Y5 whole entry, looked up): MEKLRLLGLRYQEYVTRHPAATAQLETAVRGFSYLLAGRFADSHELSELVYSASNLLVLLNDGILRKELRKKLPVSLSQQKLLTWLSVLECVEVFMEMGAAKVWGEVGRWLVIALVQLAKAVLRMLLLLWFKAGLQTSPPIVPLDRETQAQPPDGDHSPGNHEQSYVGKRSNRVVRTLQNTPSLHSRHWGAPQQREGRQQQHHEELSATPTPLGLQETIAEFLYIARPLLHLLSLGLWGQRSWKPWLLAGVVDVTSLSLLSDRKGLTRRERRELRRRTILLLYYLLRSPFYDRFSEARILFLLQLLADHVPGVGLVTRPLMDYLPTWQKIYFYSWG
UniProt O00232, sequence (O00232 whole entry, looked up): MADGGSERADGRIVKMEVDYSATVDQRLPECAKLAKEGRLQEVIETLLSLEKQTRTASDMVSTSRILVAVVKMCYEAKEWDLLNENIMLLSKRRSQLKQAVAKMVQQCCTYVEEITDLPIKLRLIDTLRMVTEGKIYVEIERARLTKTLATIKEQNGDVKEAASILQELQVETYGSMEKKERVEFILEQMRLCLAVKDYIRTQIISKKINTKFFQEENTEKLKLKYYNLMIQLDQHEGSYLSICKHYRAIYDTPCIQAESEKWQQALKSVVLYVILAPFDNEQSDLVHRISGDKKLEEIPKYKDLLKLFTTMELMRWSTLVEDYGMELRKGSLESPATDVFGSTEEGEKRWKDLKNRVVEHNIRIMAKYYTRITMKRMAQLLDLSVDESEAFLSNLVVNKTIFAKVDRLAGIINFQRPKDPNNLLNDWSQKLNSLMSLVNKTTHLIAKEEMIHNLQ
UniProt Q16537, sequence (Q16537 whole entry, looked up): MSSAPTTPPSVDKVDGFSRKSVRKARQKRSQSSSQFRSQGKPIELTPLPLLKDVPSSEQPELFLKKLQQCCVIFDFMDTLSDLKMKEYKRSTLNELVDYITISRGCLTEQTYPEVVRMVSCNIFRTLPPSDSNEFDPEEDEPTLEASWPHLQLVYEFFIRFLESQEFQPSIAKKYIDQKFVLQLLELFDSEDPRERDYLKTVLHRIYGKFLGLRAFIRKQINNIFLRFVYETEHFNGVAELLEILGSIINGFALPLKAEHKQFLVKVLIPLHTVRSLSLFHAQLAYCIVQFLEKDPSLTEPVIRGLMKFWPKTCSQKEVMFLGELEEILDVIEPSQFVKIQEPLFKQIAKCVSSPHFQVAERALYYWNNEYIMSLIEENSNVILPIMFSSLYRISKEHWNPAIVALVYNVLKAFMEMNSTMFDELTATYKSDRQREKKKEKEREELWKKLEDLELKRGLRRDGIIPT

Target | log2 fold change
POLR2M (UniProt P0CAP2) | 0.007
PCID2 (UniProt Q5JVF3) | 0.024
PMPCA (UniProt Q10713) | 0.046
POLA1 (UniProt P09884) | -0.001
PDE2A (UniProt O00408) | -0.041
PDCD4 (UniProt Q53EL6) | 0.029
PURA (UniProt Q00577) | 0.032
PPP1R14A (UniProt Q96A00) | -0.002
PMM2 (UniProt O15305) | -0.102
PTRH2 (UniProt Q9Y3E5) | 0.009
PPP2R5E (UniProt Q16537) | -0.049
PFAS (UniProt O15067) | -0.056
PPP2R5A (UniProt Q15172) | -0.014
PHKG2 (UniProt P15735) | 0.012
PKM (UniProt P14618) | -0.013
PSMD12 (UniProt O00232) | 0.066
PRKAR1B (UniProt P31321) | 0.102
POLR2K (UniProt P53803) | -0.036
PLCB3 (UniProt Q01970) | 0.033

Target | log2 fold change
PLIN2 (UniProt Q99541) | 0.069
POTEI (UniProt P0CG38) | 0.056
PTP4A1 (UniProt Q93096) | -0.007
PI4K2A (UniProt Q9BTU6) | -0.037
POLR3K (UniProt Q9Y2Y1) | -0.028
PEX16 isoform 2 (UniProt Q9Y5Y5) | 0.017
PIGT (UniProt Q969N2) | -0.001
PRKAA1 isoform 2 (UniProt Q13131) | -0.029
PTRHD1 (UniProt Q6GMV3) | -0.051
PPIL2 (UniProt Q13356) | 0.005
PEX13 (UniProt Q92968) | 0.052
PSMD2 (UniProt Q13200) | 0.005
PPID (UniProt Q08752) | 0.011
POLD1 (UniProt P28340) | -0.083
PDCD2L (UniProt Q9BRP1) | -0.001
PRKAB1 (UniProt Q9Y478) | -0.055
PSMD7 (UniProt P51665) | -0.011
PYGL (UniProt P06737) | -0.105
